Where “and” joins values, the source holds several entries; their conditions need not be identical. Equal entries are not always repeated. Calls of active or inactive are those of the source.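 Rule for the calls: active = fitted half-maximal concentration AC50 at or below ten times the highest valid tested dose, with signal falling as DNA is displaced (actives reach about 34 µM in these data); inconclusive = flat fit at moderate signal loss, or poor fit quality; inactive = the rest, including signal rising instead of falling.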

Our source for the AC50 values is PubChem BioAssay AID504727 (Broad Institute, 2011).

A short description of this test: acridine orange-DNA binding displacement – biochemical, fluorescence polarization, cherry-picked samples, set 2, artefact control for KSHV LANA DNA-binding inhibitor project, dose response (AID 504727). The conditions noted are these: series mostly up to 35 µM. On the technique in general: In fluorescence polarisation assays a small probe gives low polarisation when free and higher when bound to something large.
With `CCN(C(=O)COC(=O)CNS(=O)(=O)c1ccc(SC)c([N+](=O)[O-])c1)C1CCCCC1`, the AC50 result is “inactive”.
Turning to `COCCCNc1c2c3c(cccc3[nH]c1=O)C(=O)c1ccccc1-2`, the concentration at half-maximal activity (AC50) is 0.63 µM (active).
Take `COC(=O)C[n+]1cccc2ccccc21`: the AC50 was 8.59 µM (active).
For `Nc1nc(SCC(=O)N2CCCCC2)[nH]c(=O)c1NC(=O)c1cccs1` the value was “inactive”.
`Cc1cc(/C=N/Nc2ccc([N+](=O)[O-])cn2)c(C)n1-c1cccc(C(=O)O)c1`: the AC50 result was “inactive”.
The entry for `COc1[nH]c(/N=C/c2ccccc2)c(C#N)c1C#N` is “inactive”; for `O=C(O)C1Nc2c(O)cc(Cl)c([N+](=O)[O-])c2C2C=CCC12` (stereo not drawn) it is “inactive”; for `COc1ccc(C(=O)c2ccsc2N)cc1` it is “inactive”.
As for `NC(=S)COc1ccccc1`, the AC50 result is “inactive”.
On to `COc1ccc(CC(=O)O/N=C(\N)c2ccc(OC)cc2)cc1`, for which the AC50 entry is “inactive”.
The entry for `S=c1c2c(nc3nc[nH]n13)CCC2` is “inactive”.
In the case of `C[n+]1c2cc(N)ccc2cc2ccc(N)cc21`, the AC50 is 1.66 µM (active) and 2.31 µM (active).
For `Cc1cccc(COc2ccc(/C=N/NC(=O)c3nnn(-c4nonc4N)c3COc3ccc(F)cc3)cc2)c1`, the AC50 result was “inactive”.
Take `CCc1noc(C)c1C(=O)N1CCCC(N2CCN(c3ccc(F)cc3)CC2)C1` (stereo not drawn): the AC50 entry is “inactive”.
For `CNC(=S)Nc1cccc(C(=O)OC)c1` the value was “inactive”; for `COc1c2c(nc3occc13)C(CCC(C)(C)O)(OC)C(O)CC2` (stereo not drawn), “inactive”.
With `CCN(CC)S(=O)(=O)N1CCN(S(=O)(=O)N2CCOCC2)CC1`, the AC50 result is “inactive”.
For `Cc1ccc2c(c1)nnn2C1CCN(C(=O)c2cccs2)CC1` the value was “inactive”; for `O=[N+]([O-])c1cccc(CSc2nc3ccccc3[nH]2)c1`, “inactive”.
For `CCN(CC)c1ccc2cc(S(=O)(=O)c3ccc(C)cc3)c(=O)oc2c1`, the AC50 result was “inactive”.
`Cc1cc(N)ccc1N=Nc1c(C)n(C)n(-c2ccccc2)c1=O`: the AC50 result was “inactive”.
Turning to `NC(=O)C1(N2CCCCC2)CCN(Cc2ccc(Br)cc2)CC1`, the AC50 result is “inactive”.
On to `CN(C)/C=N/c1nc2nccc(-c3ccc(Cl)cc3)n2n1`, for which the AC50 entry is “inactive”.
In the case of `C=CCNC(=O)c1cn(CC)c2cc(N3CCN(C(=O)c4ccco4)CC3)c(F)cc2c1=O`, the AC50 entry was “inactive”.
For the compound `CC(=O)O[C@@H]1[C@@H](OC(C)=O)[C@H](n2ccc3cc([N+](=O)[O-])ccc32)OC[C@@H]1OC(C)=O`, the AC50 result was “inactive”.
Take `O=C(CCN1C(=O)/C(=C\c2ccco2)SC1=S)Nc1ccc(C(=O)O)c(O)c1`: the AC50 result is “inactive”.
The figure for `Cn1nc(-c2ccccc2)c2nc3ccccc3nc21` is 35.8 µM (active); for `CC(C(=O)Nc1ccc(C(=O)O)c(O)c1)N1C(=O)/C(=C\c2ccco2)SC1=S` (stereo not drawn) it is “inactive”.
For the compound `O=C(O)c1ccccc1C1=Nc2ccc(O)cc2Oc2cc(O)ccc21`, the half-maximal activity concentration (AC50) was 13.4 µM (active).
For the compound `NC(=S)NN=Cc1ccc(-c2ccc(S(=O)(=O)Nc3ncccn3)cc2)o1`, the AC50 entry is “inactive”.
Regarding `CC(Sc1nc2ccccc2s1)C(=O)Nc1nnc(C(C)C)s1` (stereo not drawn), the AC50 entry is “inactive”.
The figure for `COc1ccc2ccccc2c1C(O)c1nccn1C` (stereo not drawn) is 4.01 µM (active); for `CN(C)S(=O)(=O)c1cccc(N2C(=O)CC3(CCCCC3)CC2=O)c1` it is “inactive”.
For `COc1ccc(CCNC(=O)CCCNC(=O)Cn2cnc3sc(C)c(C)c3c2=O)cc1OC` the value was “inactive”; for `COc1ccc(/C=C/C(=O)NC(=S)Nc2ccc(S(N)(=O)=O)cc2)cc1`, “inactive”.
Take `CC(C)=C[C@@H]1C[C@H](C)[C@H]2CC[C@H](C)c3c(O[C@@H]4O[C@@H](C)[C@@H](O)[C@@H](O)[C@@H]4O)c(O)c(C)c1c32`: the AC50 entry is “inactive”.
With `NC(=S)N/N=C/c1cn(CCC(=O)O)nc1-c1cccc(Br)c1`, the AC50 result was “inactive”.
Turning to `Cn1c(=O)c(N)c2c3c(c(Br)ccc31)C(=O)c1ccccc1-2`, the AC50 is 2.99 µM (active).

One may read the AC50 as the midpoint of the concentration-response curve, whichever way the signal moves.
